Results filed as inconclusive are left out. Active and inactive are the calls of the source. The call rests on the fitted dose curve; in most records, active means well fitted cell-killing curve with a large enough effect; inconclusive means small, poorly fitted or top-dose-only effect; inactive means flat fitted curve, though single readings scatter.

This note sets out measurements from PubChem BioAssay (NCATS).

The first assay is described as follows: Cell Viability - LYMP2-020 (AID 986).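 Further: cells exposed to compound for 24 h at 37 °C; nearly all actives have a fitted effect of over 55% in size.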 Particulars: series mostly up to 92.2 µM. An excerpt:
NIH Chemical Genomics Center [NCGC]
NIH Molecular Libraries Screening Centers Network [MLSCN]
National Institutes of Environmental Health Sciences [NIEHS]
National Toxicology Program [NTP]
We have developed a 1536-well cell-based assay for quantitative high throughput screening (qHTS) against a number of cell lines to determine in vitro cytotoxicity of small molecules. This particular assay uses a human lymphoblastoid cell line (LYMP2-020) purchased from Coriell Institute for Medical Research.
NCGC Assay Protocol Summary:
The CellTiter-Glo luminescent cell viability assay (Promega) is a homogeneous method to measure the number of viable cells in culture. The end point readout of this assay is based on quantitation of intracellular ATP, an indicator of metabolic activity, using the luciferase reaction. Luciferase catalyzes the oxidation of beetle Luciferin to oxyluciferin and light in the presence of ATP. The luminescent signal is proportional to amount of ATP present.
Using the CellTiter-Glo luminescent cell viability assay, the amount of cellular ATP was measured in the lymphoblastoid cell line with complete culture medium following compound treatment for 24 hours. The assay was performed in opaque white Kalypsys 1536-well plates. In the screen, tetraoctylammonium bromide was used as positive control. Library compounds were measured for their ability to cause acute toxicity in the cell line, as reflected by a decrease in intracellular ATP levels, in a concentration-dependent manner. […] AC50 values were determined from concentration-response data modeled with the standard Hill equation.
qHTS protocol for CellTiter Glo lymphoblastoid cellular assay
[Step] [Parameter] [Value] [Description]
1. Reagent; 5 uL; 2500 lymphoblastoid cells/well
2. Time; 5 hr; 37 C incubation
4. Controls; 23 nL; Tetraoctylammonium bromide 6.4pM to 92 uM
5. Time; 24 hr; 37 C incubation
6. Reagent; 5 uL; CellTiter Glo reagent
7. Time; 30 min; Room Temperature
8. Detection; Luminescence; Viewlux plate reader
Keywords: cell viability, cytotoxicity, lymphoblastoid cell line, luminescence, NTPHTS, NTPHTS_NCGC, NIEHS, DSSTox, MLSMR, MLSCN, NIH Roadmap, qHTS, NCGC
`CCCC(CCC)C(=O)O`: the call was inactive.
The same measure, in the same setting: in the case of `NC(=O)c1cnccn1` it was “inactive”.
On the same count and under the same terms, for `CC(=O)Oc1ccccc1C(=O)O` the value was “inactive”; for `NS(=O)(=O)c1cc2c(cc1Cl)NC=NS2(=O)=O`, “inactive”.
For the compound `O=c1[nH]cnc2[nH]ncc12`, the call was inactive.

The nature of a further assay: Cell Viability - LYMP2-022 (AID 987). Further: nearly all actives have a fitted effect of over 55% in size. Particulars: LYMP2-022 lymphoblastoid cell viability; series mostly up to 92.2 µM. A digest of the protocol: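 Acute toxicity in a human lymphoblastoid line is scored as decreased intracellular ATP after 24 hr compound treatment at 37 C. ATP is measured by CellTiter-Glo luminescence; curves are fitted with the Hill equation to give AC50.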
Turning to `CCCC(CCC)C(=O)O`, the compound was classed as inactive.
The same measure, in the same setting: for `NC(=O)c1cnccn1` the value was “inactive”.
For the compound `CC(=O)Oc1ccccc1C(=O)O`, the outcome was inactive.
Consider `NS(=O)(=O)c1cc2c(cc1Cl)NC=NS2(=O)=O`, for which the result was inactive.
As for `NC(N)=NC(=O)c1nc(Cl)c(N)nc1N`, the call was inactive.
The same measure, in the same setting: for `O=c1[nH]cnc2[nH]ncc12` the value was “inactive”.

The next assay is described as follows: Cell Viability - LYMP2-024 (AID 988). Further: nearly all actives have a fitted effect of over 60% in size. The conditions noted are these: LYMP2-024 lymphoblastoid cell viability; series mostly up to 92.2 µM. A digest of the protocol: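 Acute toxicity is measured as concentration-dependent loss of intracellular ATP in a human lymphoblastoid line treated 24 hours at 37 C. Luciferase luminescence quantifies ATP; AC50 values come from standard Hill-equation modelling.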
For `CCCC(CCC)C(=O)O`, the outcome was inactive.
Same read-out and setting: for `NC(=O)c1cnccn1` the value was “inactive”.
The same measure, in the same setting: in the case of `CC(=O)Oc1ccccc1C(=O)O` it was “inactive”; in that of `NS(=O)(=O)c1cc2c(cc1Cl)NC=NS2(=O)=O`, “inactive”.
With `NC(N)=NC(=O)c1nc(Cl)c(N)nc1N`, the result was inactive.
Still for that read-out and setting: for `O=c1[nH]cnc2[nH]ncc12` the value was “inactive”.
